Laboratory results: the supplement of paper PMC13380429

Tested on: Vero E6 infected with SARS-CoV-2
Assay: inhibition of SARS-CoV-2 cytopathic effect; higher = more antiviral protection, active = above 15
Settings: 48 h

Measured: inhibition of SARS-CoV-2 cytopathic effect

O=C(O)[C@H]1CC[C@H](c2cc3cccnc3c(-c3cccc(F)c3)n2)CC1
inactive: 1 nM -3.3% | 8.33 nM -2.36% | 100 nM -0.1% | 833.33 nM 0.23% | 10000 nM 1.21%

CC1(C)CCC(C)(C)c2cc(NC(=O)c3ccc(C(=O)O)cc3)ccc21 [tamibarotene]
inactive: 1 nM 4.56% | 8.33 nM 1.67% | 100 nM 1.5% | 833.33 nM 0.87% | 10000 nM 0.68%

O=C1COc2c(CCNCCN(C(=O)CCNCCc3ccc(Cl)c(Cl)c3)C3CCCCC3)ccc(O)c2N1
inactive: 1 nM -5.28% | 8.33 nM -4.67% | 100 nM -5.93% | 833.33 nM -1.32% | 10000 nM -3.71%

C#CCN(C)[C@H](C)Cc1ccccc1 [selegiline]
inactive: 1 nM 0.68% | 8.33 nM -1.21% | 100 nM 1.02% | 833.33 nM 0.09% | 10000 nM -0.75%

CN(C)C(=O)[C@H](O)[C@H](Cc1ccccc1)NC(=O)c1cc2cc(Cl)ccc2[nH]1
inactive: 1 nM 0.8% | 8.33 nM -0.29% | 100 nM -0.45% | 833.33 nM 1.2% | 10000 nM 4.47%

CC[N+](CC)(CCCNC1=CC(=O)C(NCCC[N+](CC)(CC)Cc2ccccc2)=CC1=O)Cc1ccccc1 [benzoquinonium-dibromide]
inactive: 1 nM -1.79% | 8.33 nM 1.05% | 100 nM -2.22% | 833.33 nM 0.21% | 10000 nM -1.78%

CC(=C(CCO)SSCC1CCCO1)N(C=O)Cc1cnc(C)nc1N (stereo in doubt) [fursultiamine]
inactive: 1 nM 2.52% | 8.33 nM 0.44% | 100 nM 2.45% | 833.33 nM -1.75% | 10000 nM -2.11%
